Reference: PubChem BioAssay (NCI)
Compounds without any hit were thinned out: in the full panel of roughly 83,000, 20% have a hit.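 Cell lines were cultured in 96-well plates, exposed to a single compound concentration, and assessed for percent growth 48 hours later.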 Active and inactive are the calls of the source. Rule for the calls: active = growth percent below 10; inactive = the rest.

What was measured:
Assay in all cases: NCI-60 one-dose screen, 48 h (100 = growth as untreated, 0 = no growth, -100 = all killed)
HL-60(TB) leukemia = settings: 10 µM unless noted
NCI-H322M lung = settings: 10 µM
HOP-62 NSCLC = settings: 10 µM
A549/ATCC NSCLC = settings: 10 µM
COLO 205 colon = settings: 10 µM
DU-145 prostate = settings: 10 µM
MALME-3M melanoma = settings: 10 µM
SF-268 CNS = settings: 10 µM
SF-295 CNS = settings: 10 µM
SF-539 CNS = settings: 10 µM
UACC-257 melanoma = settings: 10 µM
M14 melanoma = settings: 10 µM
HCT-15 colon = settings: 10 µM
HT29 colon = settings: 10 µM
SNB-75 CNS = settings: 10 µM
SNB-19 CNS = settings: 10 µM
SK-MEL-5 melanoma = settings: 10 µM
UACC-62 melanoma = settings: 10 µM
SK-MEL-28 melanoma = settings: 10 µM
SK-MEL-2 melanoma = settings: 10 µM

Measured: growth

O=C(c1ccc(Cl)cc1)C1[C@H](c2ccc(Br)cc2)[C@@H](c2ccccc2)NC12C(=O)Nc1ccc(Br)cc12 (some centres undefined)
active: HL-60(TB) leukemia -42.8%

CC1=C(C=O)C2=C(C)C3(CC3)[C@@](C)(O)C(=O)C2=C1
inactive: NCI-H322M lung 67.2% | HOP-62 NSCLC 37.5% | A549/ATCC NSCLC 17.8% | COLO 205 colon 30.4% | SF-268 CNS 36.2% | SF-295 CNS 70.5% | UACC-257 melanoma 73.8% | M14 melanoma 13.6% | HT29 colon 15.8% | SNB-75 CNS 16.5% | SNB-19 CNS 54.5% | UACC-62 melanoma 49.3% | SK-MEL-28 melanoma 23.3%
active: DU-145 prostate 8.41% | MALME-3M melanoma 1.71% | SF-539 CNS -47.8% | HCT-15 colon -29.3% | SK-MEL-5 melanoma -91.5% | SK-MEL-2 melanoma 8.32%

CC(C)C[C@H](NC(=O)CNC(=O)C[C@H]1O[C@@H]2OC3(C)CC[C@H]4[C@H](C)CC[C@@H]([C@H]1C)[C@@]24OO3)B(O)O
active: HOP-62 NSCLC -17% | MALME-3M melanoma -56.5% | SF-295 CNS -63.6% | SF-539 CNS -93.3% | UACC-257 melanoma -56.9% | M14 melanoma -43.8% | HT29 colon -56% | SNB-75 CNS -15.7% | SK-MEL-5 melanoma -90.2% | UACC-62 melanoma -86.6% | SK-MEL-28 melanoma -38.5% | SK-MEL-2 melanoma -57.3% | HL-60(TB) leukemia 0.92%
inactive: NCI-H322M lung 51.6% | A549/ATCC NSCLC 32.7% | COLO 205 colon 17.8% | DU-145 prostate 42.3% | SF-268 CNS 17.4% | HCT-15 colon 22.7% | SNB-19 CNS 27.4%

CC12OOC(C)(OO1)C2CCC(=O)NCCNc1ccnc2cc(Cl)ccc12 (centres undefined)
inactive: NCI-H322M lung 97.4% | HOP-62 NSCLC 89.9% | A549/ATCC NSCLC 119% | COLO 205 colon 73% | DU-145 prostate 104% | MALME-3M melanoma 89.7% | SF-268 CNS 95.6% | SF-295 CNS 91.1% | SF-539 CNS 102% | UACC-257 melanoma 112% | M14 melanoma 105% | HCT-15 colon 95.2% | HT29 colon 105% | SNB-75 CNS 101% | SNB-19 CNS 98.2% | SK-MEL-5 melanoma 93.9% | UACC-62 melanoma 91.8% | SK-MEL-28 melanoma 104% | SK-MEL-2 melanoma 105%
